Compounds with a hit are over-represented: about 2.1% of the library has one in this group of screens.
ERAP1 inh = blocks human ERAP1 aminopeptidase activity; Q9NZ08; recombinant ERAP1, Leu-AMC fluorescence, 60 min; inhibition, % at 10.7 µM; 340,000 tested, 0.15% active; AID 652197;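 active = mean replicate inhibition of at least 30%, or all replicates individually reaching that 30% level; inactive = mean below 30% and not every replicate reaching it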;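 also: 0% = neutral control wells and 100% = L-leucinethiol positive control wells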
Target sequence (Q9NZ08 whole entry, looked up): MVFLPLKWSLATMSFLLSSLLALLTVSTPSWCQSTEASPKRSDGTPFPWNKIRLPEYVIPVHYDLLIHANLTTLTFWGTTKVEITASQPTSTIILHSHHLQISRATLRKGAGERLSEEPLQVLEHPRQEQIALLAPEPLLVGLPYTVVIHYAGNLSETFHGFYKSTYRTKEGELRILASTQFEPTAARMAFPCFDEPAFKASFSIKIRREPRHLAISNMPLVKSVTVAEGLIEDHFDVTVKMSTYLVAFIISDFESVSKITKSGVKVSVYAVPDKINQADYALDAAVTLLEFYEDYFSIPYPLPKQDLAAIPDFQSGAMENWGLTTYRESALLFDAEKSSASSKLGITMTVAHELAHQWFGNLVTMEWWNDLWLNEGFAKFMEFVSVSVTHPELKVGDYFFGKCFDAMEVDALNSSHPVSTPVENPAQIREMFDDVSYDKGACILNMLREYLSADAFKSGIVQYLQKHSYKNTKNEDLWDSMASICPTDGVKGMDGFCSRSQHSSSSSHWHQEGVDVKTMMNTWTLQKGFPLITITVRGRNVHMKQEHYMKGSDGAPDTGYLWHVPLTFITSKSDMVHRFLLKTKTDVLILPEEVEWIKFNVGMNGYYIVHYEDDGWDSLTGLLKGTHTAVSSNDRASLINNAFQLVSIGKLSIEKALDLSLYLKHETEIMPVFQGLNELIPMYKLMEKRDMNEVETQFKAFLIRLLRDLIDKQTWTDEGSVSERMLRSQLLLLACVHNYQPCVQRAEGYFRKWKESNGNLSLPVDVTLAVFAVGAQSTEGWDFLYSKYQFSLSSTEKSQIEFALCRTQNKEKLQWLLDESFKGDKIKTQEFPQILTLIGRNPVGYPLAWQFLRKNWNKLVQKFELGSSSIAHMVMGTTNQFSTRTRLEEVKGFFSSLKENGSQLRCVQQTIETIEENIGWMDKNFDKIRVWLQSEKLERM
F508del corr = correctors of CFTR F508del function in bronchial epithelial cells | activity (quench increase), % at 7.58 µM | CFBE cells, YFP halide quenching; stimulated with forskolin plus potentiator P3; % fluorescence drop versus neutral controls | AID 720511 | 350,000 tested, 0.36% active;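 active = mean added fluorescence quench of at least 8% versus neutral control, with both replicates also reaching 8%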;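 also: cells transiently co-express mutant CFTR-F508del with the halide-sensitive YFP; corrector assay measuring rescue of mutant channel to the surface after 24 h compound exposure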
ARNT-TACC3 inh = ARNT/TACC3 interaction disruption. inhibition, % at 9.99 µM. AlphaScreen His-ARNT PAS-B/GST-TACC3 binding, luminescence; TACC3 fragment carries E629A point mutation. 390,000 tested, 0.66% active. Q9Y6A5;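 active = mean inhibition of replicates at least 50% and at least half of replicates each reaching 50%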;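 also: 0% = complete ARNT plus TACC3 wells and 100% = ARNT alone without TACC3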
rRNA inh HTS = inhibitors of bacterial rRNA selective over humanized ribosomes | E. coli WT GFP vs humanized-ribosome RFP mutants, fluorescence, 24 h; hits give low values; DMSO median 0, no signal -100 | GFP signal change (wild-type ribosome), % (no concentration beside the values) | 350,000 tested, 1.6% active | AID 720706;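 active = significant combined selectivity score with lowered wild-type GFP, culture density cut under 30%, mutant RFP and density less affected; inactive = any of these conditions unmet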
PvdQ inh = blocks Pseudomonas aeruginosa PvdQ acylase activity; purified PvdQ acylase, fluorescence plate reader; 340,000 tested, 0.063% active; inhibition, % at 10 µM; AID 488965; in the data active = inhibition above about 30%, passing the limit was not always enough;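 also: 0% = vehicle neutral wells and 100% = reference inhibitor wells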
* hit, by the source's call; u = inconclusive; x = no result shown; ! = not active in a repeat.

SMILES	ERAP1 inh	F508del corr	ARNT-TACC3 inh	rRNA inh HTS	PvdQ inh
CCOc1ccc(/C=C2\SC(=S)N(CCCC(=O)NCCCN3CCOCC3)C2=O)cc1	3.2	-0.9	2.2	-20.7*	-13.5
COC(=O)c1cn(-c2cccc(N)c2)nn1	-3.0	-2.2	3.5	x	x
COc1ccc(CCn2c(N)c(S(=O)(=O)c3cccs3)c3nc4ccccc4nc32)cc1OC	-3.1	2.6	30.3	-20.8*	3.0
COc1cccc(C(=O)Nc2nc3ccccc3s2)c1	1.7	-1.5	-18.5	-29.5*	-2.7
CO[C@@H]1CN(C)C(=O)c2ccc(NS(C)(=O)=O)cc2OC[C@@H](C)N(C(=O)C2CCCC2)C[C@H]1C	-0.5	-1.4	-17.0	5.5	x
Cc1ccc2c(c1)-c1c(ssc1=S)C(C)(C)N2C(=O)CSC1=NCCS1	2.1	2.3	7.8	-26.1*	10.7
Cn1c(=O)c2nc(Cl)c(-c3ccccc3)nc2n(C)c1=O	3.8	0.8	-5.9	9.4	-11.3
C[C@@H]1CCCCO[C@@H](CN(C)S(=O)(=O)c2ccc(F)cc2)[C@@H](C)CN([C@@H](C)CO)C(=O)c2cc(NC(=O)CCCN(C)C)ccc2O1	1.4	0.9	-4.9	1.4	x
C[C@H](CO)N1C[C@H](C)[C@H](CN(C)C(=O)C2CCCCC2)OCCCC[C@H](C)Oc2ccc(NC(=O)Nc3ccc(C(F)(F)F)cc3)cc2C1=O	2.2	3.9	x	2.2	x
O=C1NN(c2ccccc2)C(=O)/C1=C\c1ccccc1	-2.7	2.7	8.4*	2.3	0.6
CCOc1ccc(NC(=O)CN(C)CC(=O)Nc2ccc(Br)cc2F)cc1OCC	-0.6	-3.3	-5.6	-28.5*	-10.6
O=C1c2cccc(NCCNCCO)c2C(=O)c2cccc(NCCNCCO)c21	1.5	5.3	47.3*	-14.1	16.6
CC(C)Oc1cccc(C(=O)C2CCCN(Cc3cnn(C(C)C)c3)C2)c1 (stereo not given)	3.6	0.8	-5.9	12.3	-8.8
COc1ccc(/C=C2\C(=O)NC(=O)c3ccccc32)cc1OC	11.5	-1.7	-9.4	14.1	-4.4
CCOC(=O)c1[nH]c(C)c(C(=O)OC)c1C	x	0.4	-2.4	-2.2	1.0
C[C@@H]1CN([C@H](C)CO)C(=O)c2cc(C#CC(C)(C)O)cnc2O[C@H]1CN(C)C(=O)C1CCC1	1.0	1.0	-0.7	1.7	x
C[C@@H]1CN([C@H](C)CO)C(=O)c2cc(NC(=O)CCC(F)(F)F)ccc2O[C@@H](C)CCCCO[C@@H]1CN(C)S(C)(=O)=O	-1.4	0.4	-9.0	-1.7	x
Cc1cc(=O)oc2c1c(C)nn2-c1nn[nH]n1	x	x	63.5*	x	-15.3
Cn1cccc1/C=C1\SC(=Nc2cccc(O)c2)NC1=O	6.3	9.1*	2.9	-19.9	-11.5
CCn1c(SCC(=O)N/N=C/c2ccc(O)c(OC)c2)nc2ccccc21	13.8	8.3*	-11.1	20.6	-14.6
COc1cc(C(=O)Nc2nnc(S(=O)(=O)N3CCCCCC3)s2)cc(OC)c1OC	0.4	-0.5	4.3	-30.6*	-10.3
COc1ccc(C(=O)NCCc2ccccn2)cc1S(=O)(=O)Nc1ccc(Br)cc1	-4.0	0.4	20.5	-19.9*	3.5
Cc1nn(Cc2ccc(C(=O)Nc3ccccc3F)cc2)c(C)c1Cl	12.1	-1.1	-7.8	-24.0*	-12.5
CC(C)C#Cc1cnc2c(c1)C(=O)N([C@H](C)CO)C[C@@H](C)[C@@H](CN(C)S(=O)(=O)c1cn(C)cn1)O2	-2.6	0.2	-9.4	2.7	x
O=c1c(C=NCCCn2ccnc2)c(-c2ccccc2)[nH]n1-c1nc2ccccc2s1	x	x	53.7*	x	10.7
SMILES	ERAP1 inh	F508del corr	ARNT-TACC3 inh	rRNA inh HTS	PvdQ inh
COc1nc(N)nc(NC(=O)c2cccs2)c1N=O	-0.1	11.2*	8.9	9.5	-15.3
O=C(c1c[nH]c2ccccc12)C(O)C(c1ccccc1)N1CCOCC1 (stereo not given)	x	x	-5.2	x	-9.1
CNC(=S)N/N=C/c1ccc(-c2cccc(C(=O)O)c2)o1	-1.7	-2.2	6.9	-4.1	-7.4
COc1ccc(C2C3=C(CCCC3=O)N(CC(=O)O)C3=C2C(=O)CCC3)cc1Cl	30.9*	-0.5	7.0	9.6	-13.3
COc1cccc(C2c3cc4c(cc3OC(NNC(N)=O)C2C)OCO4)c1O (stereo not given)	1.4	8.9*	5.1	-0.9	8.0
Cc1noc(C)c1NC(=O)N(C)C[C@H]1OCCCC[C@@H](C)Oc2ccc(NC(=O)Nc3cccc4ccccc34)cc2C(=O)N([C@@H](C)CO)C[C@H]1C	x	-1.4	-11.1	-15.5*	x
O=[N+]([O-])c1nn(-c2ccc(Cl)cc2)n(O)c1=NCc1cccnc1	0.1	-2.0	-5.6	-19.4*	-23.5
Fc1ccc(Cn2cc(C(=S)N3CCOCC3)c3ccccc32)cc1	14.6	-2.5	-1.4	-26.3*	-6.5
CCOc1ccccc1N1CCN(C(=S)NCc2ccccc2)CC1	-1.2	-0.7	1.2	-22.4*	4.2
CC[C@H]1CN2CCc3cc(OC)c(OC)cc3C2C[C@@H]1C[C@H]1NCCc2cc(OC)c(OC)cc21 (stereo not given in full)	-10.0	-9.5	30.7	-10.9	-2.0
CC(C)NC(=O)N(C)C[C@@H]1Oc2ncc(C#CCc3ccccc3)cc2C(=O)N([C@H](C)CO)C[C@H]1C	7.4	2.2	-7.4	-0.3	x
C[C@H](CO)N1C[C@H](C)[C@H](CN(C)S(=O)(=O)c2ccc(F)cc2)Oc2ccc(NS(=O)(=O)c3cccs3)cc2C1=O	0.2	-2.4	-10.5	1.1	x
N#C/C(=N\Nc1cccc(F)c1)C(=O)C1CC1	-5.9	-1.8	-7.1	-24.8*	-11.8
CO[C@@H]1CN(C)C(=O)c2ccc(NC(=O)NC(C)C)cc2OC[C@@H](C)N(S(C)(=O)=O)C[C@@H]1C	-2.2	2.3	x	3.6	x
C#CCn1c(=NC(=O)c2ccc(Cl)s2)sc2cccc(OC)c21	30.3*	-1.5	-4.6	-1.3	-4.1
CC1CN(Cc2cc(=O)oc3cc(O)c(Cl)cc23)CC(C)O1 (stereo not given)	60.4*	1.4	-30.3	3.2	-8.5
C/C(=N\NC(=O)c1ccc(O)cc1)c1cccc(NC(=O)c2ccc(Cl)cc2)c1	4.8	-1.4	-6.4	-35.0*	-1.1
Oc1[nH]c2ccc(Br)cc2c1N=NC(=S)Nc1ccc(F)cc1	x	u	4.5	5.4	-11.9
C[C@@H]1CCCCO[C@H](CN(C)C(=O)Cc2ccccc2)[C@@H](C)CN([C@@H](C)CO)C(=O)c2cc(NS(=O)(=O)c3ccc(Cl)cc3)ccc2O1	3.2	-2.1	x	-0.7	x
COc1ccc2c(c1)CCc1c(C(=O)NCC(C)C)noc1-2	-3.0	1.4	-1.3	-7.4	-13.8
O=C(Nc1ccccc1F)Nc1ccccc1N1CCCCC1	5.3	x	-2.9	-31.2*	-13.5
Cc1ccccc1-c1ccc([C@@H]2[C@H](CO)N3C(=O)CN(C(=O)NC4CCCC4)C[C@@H]23)cc1	3.5	-0.3	x	-3.3	x

Screens as filed in PubChem BioAssay.
